Compound activity deposited in PubChem by National Center for Advancing Translational Sciences (NCATS).
HEK cytotox: Cytotoxic Profiling in HEK 293 Cell Line of Diverse Libraries Using Quantitative High-Throughput Screening; HEK 293 viability, ATP luminescence (CellTiter-Glo), 48-72 h; Potency, µM (doses to about 115 µM), actives largely listed as inhibitors; 94,000 tested, 6.6% active; also: nearly all actives have a fitted effect of over 60% in size
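Luminescence from cellular ATP, measured with CellTiter-Glo, indicates HEK 293 viability. Cells plated at 250 cells/well are treated with compound for 48 or 72 hr at 37 degree Celsius before reagent addition.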
3T3 cytotox: Cytotoxic Profiling in NIH 3T3 Cell Line of Diverse Libraries Using Quantitative High-Throughput Screening; NIH 3T3 viability, CellTiter-Glo ATP luminescence, 48-72 h; Potency, µM (series often up to 96.7 µM), hits mostly inhibitors; 94,000 tested, 4.3% active; AID 1345082, 2018; also: nearly all actives have a fitted effect of over 55% in size
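ATP-dependent luminescence (CellTiter-Glo) served as the viability signal for NIH 3T3 cells treated with compound for 48 or 72 hr at 37 °C.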
NPR1 antag: Natriuretic polypeptide receptor (hNpr1) antagonism - Primary qHTS; Atrial natriuretic peptide receptor 1 (Homo sapiens), P16066; HEK293 hNpr1 GloSensor cGMP, ANP-stimulated luminescence; Potency, µM (highest dose often 46.3 µM), hits mostly inhibitors; 76,000 tested, 1.6% active; calls by dose curve; also: nearly all actives have a fitted effect of over 60% in size
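HEK293 cells stably expressing human Npr1 and cGMP GloSensor pGS-40F, loaded 2 h with 2% GloSensor reagent, given compound 30 min at room temperature. Luminescence read before and 20 min after 0.1 nM hNppA.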
Luciferase inh: Firefly luciferase inhibition profiling of diverse chemical library using quantitative high-throughput screening; Luciferin 4-monooxygenase (Photinus pyralis), P08659; purified P. pyralis luciferase, luminescence, biochemical; 76,000 tested, 2.5% active; Potency, µM (doses to about 115 µM), usual class: inhibitors; AID 1347043, 2019; also: nearly all actives have a fitted effect of over 65% in size
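Inhibitors were tested against purified firefly luciferase in a biochemical, low-substrate format (both substrates at 10uM) and luminescence measured with a CCD imager.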
GPT2 inhibitor: Primary qHTS assay for inhibitors of Glutamate pyruvate transaminase 2 (GPT2); Alanine aminotransferase 2 (Homo sapiens), Q8TD30; Recombinant GPT2, coupled pyruvate oxidase/HRP Amplex Red fluorescence; Potency, µM (series often up to 57.7 µM), usual class: inhibitors; 100,000 tested, 0.25% active; also: nearly all actives have a fitted effect of over 60% in size
Target sequence (Q8TD30 whole entry, looked up): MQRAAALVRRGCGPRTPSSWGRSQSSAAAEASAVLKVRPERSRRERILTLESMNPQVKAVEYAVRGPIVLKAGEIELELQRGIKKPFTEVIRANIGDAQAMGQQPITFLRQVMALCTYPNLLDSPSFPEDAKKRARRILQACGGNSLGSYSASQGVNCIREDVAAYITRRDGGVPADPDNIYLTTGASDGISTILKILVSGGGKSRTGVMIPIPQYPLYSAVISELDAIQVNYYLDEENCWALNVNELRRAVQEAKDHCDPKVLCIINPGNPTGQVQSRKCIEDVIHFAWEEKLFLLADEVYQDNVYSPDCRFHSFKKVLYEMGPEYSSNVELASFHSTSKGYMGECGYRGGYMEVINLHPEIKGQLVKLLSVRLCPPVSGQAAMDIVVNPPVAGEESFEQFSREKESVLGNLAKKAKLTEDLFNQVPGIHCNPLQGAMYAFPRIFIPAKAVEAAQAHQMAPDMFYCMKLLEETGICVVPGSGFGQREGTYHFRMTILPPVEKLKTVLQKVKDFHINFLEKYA
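Fluorescence read-out: pyruvate from GPT2 turnover coupled to pyruvate oxidase, HRP and Amplex Red (0.2mM ThPP, 0.2U/mL PO and HRP, 50uM Amplex final). Substrates 250uM a-KG, 2mM L-alanine; enzyme 10ng/uL; 30 min RT.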
Numbers stand for hits; 0 = inactive; ? = inconclusive; - = no result shown. The list is not random: actives were taken first. Their share in the collection is about 10%. Unless noted, calls follow the shape of the dose curve; as a rule, active = well fitted curve in the direction sought with a large enough effect; inconclusive = small, poorly fitted or top-dose-only effect, or another doubt; inactive = no such curve, though single readings can be large; an effect the other way counts as inactive or inconclusive.

SMILES | HEK cytotox | 3T3 cytotox | NPR1 antag | Luciferase inh | GPT2 inhibitor
COc1cc(-c2noc(-c3ncn4c3COC(c3ccc(F)cc3)C4)n2)cc(OC)c1OC (stereo not given) | ? | ? | 0 | 0 | 0
Cc1ccc(N2Cc3c(NCCCc4ccccc4)ncnc3N(C)CC2=O)cc1 | ? | ? | 0 | 0 | 0
Cn1cc(-c2cn(C)c(=O)n3cc(COc4ccc(Cl)cc4)nc23)cn1 | 71µM | ? | 0 | ? | ?
CNC(=O)c1cc(C2CC2)nc2onc(C3CCCN3C(=O)NC(C)C)c12 (stereo not given) | 0 | 0 | - | - | -
O=C(c1cc(F)cc(F)c1)N1CCC(N2CC3CC(C2)[C@H]2CCCC(=O)N2C3)CC1 (stereo not given in full) | 0 | 0 | 0 | 0 | 0
COc1cccc(CC(=O)N2CCCN(c3cc(-c4ccccc4)[nH]n3)CC2)c1 | 35µM | ? | 0 | 0 | ?
COc1ccc(NC(=O)N[C@H]2CO[C@H]3[C@@H]2OC[C@@H]3n2cc(CC3CCCCC3)nn2)cc1 | 0 | 0 | 0 | 0 | 0
CCN1CCN(C(=O)c2ccc3nnc(-c4cc(C(F)(F)F)cc(C(F)(F)F)c4)n3c2)CC1 | 0 | 0 | - | - | 0
CCCN1CCN(C(=O)Cn2c(C)ccc(NC(=O)Nc3ccccc3)c2=O)CC1 | 0 | 0 | 0 | 35µM | 0
Cc1noc(C)c1-c1cc2cc(CO)oc2c(NCCOc2ccccc2)n1 | ? | ? | 0 | 0 | 0
CN1CCN(C(=O)c2cc3n(n2)CC(c2ccc(Br)cc2)OC3)CC1 (stereo not given) | 40µM | ? | 0 | 0 | 0
COCCC(=O)N1CC(Oc2ccc(-c3noc(-c4ccccc4)n3)cc2)C1 | 22µM | ? | 20µM | 13µM | 0
N#Cc1cccc(CN2CCC3(CC2)CC(Cc2nc(C4CC4)no2)CCO3)c1 (stereo not given) | 45µM | ? | 0 | 0 | 0
COc1cccc(Cn2c(=O)c3ccnn3c3ccc(C(=O)NCCCN(C)C)cc32)c1 | 39.8µM | 35.5µM | 0 | 0 | 0
COc1ccc(CO[C@H]2COCCN(c3nc4ccccc4s3)C2)cc1 | 100µM | ? | 0 | ? | 0
Cc1cnc(CNC(=O)c2cc(CN3CCC(Cc4ccccc4)CC3)on2)cn1 | ? | 0 | 0 | 0 | 0
CN1CCN(c2ccc(-c3noc([C@@H]4CCCN4Cc4ccccc4)n3)cn2)CC1 | 71µM | 100µM | 0 | 0 | 0
CCN1C(=O)C2CC3(CCN(C(=O)CCOC)CC3)CN2C1=O (stereo not given) | 0 | 0 | - | - | 0
Cc1cc(C)cc(NC(=O)N2[C@@H]3CC[C@H]2CC(NC(=O)c2ccc(F)cc2)C3)c1 (stereo not given in full) | 39.8µM | ? | 0 | 0 | 0
Cn1ccc(CN2CCn3c(nn(-c4ccc(F)cc4F)c3=O)C2)c1 | ? | 0 | 0 | 0 | 0
COc1ccccc1Nc1ncc2c(n1)CN(C(=O)c1cccc(C#N)c1)CCN2 | 79µM | 0 | ? | 0 | 0
COc1ccc(-c2[nH]nc3ncc(-c4ccccc4O)nc23)c(C)c1 | 28µM | ? | 0 | 0 | 0
CCCC1CN(Cc2cccc(F)c2)C(=O)c2ccc(C)nc2O1 (stereo not given) | 50µM | ? | - | - | -
O=C(NCCc1ccccc1)C1CCCN(c2nccc(Nc3ccccc3F)n2)C1 (stereo not given) | ? | 22µM | - | - | 0
Cc1cccc(NC(=O)Cn2cccc2-c2nc(-c3ccc4c(c3)OCO4)no2)c1 | 0 | 0 | 0 | 0 | 0
SMILES | HEK cytotox | 3T3 cytotox | NPR1 antag | Luciferase inh | GPT2 inhibitor
COc1ccc(-n2nc(C)c([C@@H]3C=C[C@@H](NCc4ccc(N(C)C)cc4)C3)c2C)cc1 | ? | ? | ? | 22µM | 0
COc1ccc(-n2cc(-c3ccnc(NCCC4CCCN4C)n3)cn2)cc1 (stereo not given) | ? | ? | 0 | ? | 0
CC(C)c1nc2c(c(-c3ccc(O)cc3)n1)CN(Cc1ccc(C(F)(F)F)cc1)CC2 | 39.8µM | ? | 0 | 0 | 0
COc1ccccc1-c1cccc(C(=O)N2CCN([S+](=O)([O-])c3cccs3)CC2)c1 | 20µM | ? | - | - | 0
Cn1nc(C(=O)NCc2cccnc2)c2c1CN(C(=O)c1ccc3ccccc3n1)C2 | 0 | 0 | - | - | 0
O=[S+]1([O-])NCC2(CCN(Cc3ccc(OC(F)(F)F)cc3)C2)Nc2ccccc21 (stereo not given) | 79.4µM | ? | 0 | 0 | 0
COc1cc(F)ccc1-c1nc(N2CCOCC2)cc2c1CN(c1ccccc1)C2=O | ? | 0 | 0 | 71µM | 0
O=C(NCC1CCCCC1)C1CN(c2ccnc3ccnn23)C1 | 25.1µM | 0 | - | - | 0
O=C(Nc1ccc(Cl)cc1)N1CCCC(C(=O)N2CCC(c3nc4ncccc4[nH]3)C2)C1 (stereo not given) | 0 | 0 | - | - | 0
COc1ccccc1Cn1c(=O)c(C(=O)N2CCN(C(=O)Cc3cccc(Cl)c3)CC2)nc2cccnc21 | ? | ? | - | - | 0
O=[S+]([O-])(c1ccccc1)N1CC2(CCCCN2CC2CC2)Cc2ccccc21 (stereo not given) | ? | ? | - | - | 0
CNC(=O)c1cnc2c(c1)N(C(=O)Cc1ccc(C(C)C)cc1)CCC2 | ? | ? | 0 | 0 | ?
COCc1cc(=O)n(CC(=O)Nc2cc(Cl)ccc2C)c(N2CCOCC2)n1 | 0 | 0 | 0 | 0 | 0
CC(C)[C@H](NC(=O)Cn1nc2c(cc1=O)CCCCC2)C(=O)O | 0 | 0 | 0 | 22µM | 0
COc1ccccc1Nc1ccnc(N2CCC(C(=O)NCc3cccc(C(F)(F)F)c3)CC2)n1 | ? | 31.6µM | - | - | 0
O=C1CO[C@H]2CCN(Cc3ccccc3)CC[C@@H]2N1CCc1cccnc1 | ? | 0 | 0 | 0 | 0
Cc1cc(=O)n(CC(=O)Nc2ccccc2F)c(N2CCc3ccccc3C2)n1 | 0 | 0 | 0 | 0 | 0
CN1CCN(C(=O)c2cc(-c3cccc(C(F)(F)F)c3)nc3c2cnn3C)CC1 | ? | 31.6µM | - | - | 0
CC(=O)N1CCN(c2cc(-c3noc([C@@H]4CCCN4Cc4ccc(C(F)(F)F)cc4)n3)ccn2)CC1 | 28µM | 0 | 0 | 0 | 0
c1cc(N2CCOCC2)ncc1-c1noc([C@@H]2CCCN2)n1 | 0 | 0 | 0 | 56µM | 0
CC(C)CN(Cc1cccnc1)C1CN(C(=O)NCc2ccc(F)cc2)C1 | 0 | 0 | 0 | 0 | 0
COc1ccc(-c2[nH]nc3ncc(-c4ccccc4OC)nc23)c(C)c1 | 89µM | ? | 0 | 0 | 0
Cc1nnc2ccc(N3CCCC(NC(=O)C4CCCC4)C3)nn12 (stereo not given) | ? | 0 | - | - | -
Cn1ncc2c(C(=O)NC3CCC3)cc(-c3ccc(C(F)(F)F)cc3)nc21 | 39.8µM | 35.5µM | - | - | -
O=C(C1CCCN1C(=O)c1ccc(F)cc1)N1CCC(c2nc3ccncc3[nH]2)C1 (stereo not given) | 0 | 0 | - | - | 0
